Bioassay records: PubChem BioAssay, National Center for Advancing Translational Sciences (NCATS)
Tau fluor cs: Counterscreen qHTS for Inhibitors of Tau Fibril Formation, Fluorescence Polarization | tau K18 P301L Alexa594 fluorescence, heparin fibrillization | Potency, µM (series often up to 57.7 µM), for inactives: at the top dose activity change, negative = decrease | 280,000 compounds, 0.93% hits; note: nearly all actives have a fitted effect of over 55% in size
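Human K18 P301L tau (15 uM unlabeled plus 0.24 uM Alexa 594-labeled, final) in 100 mM sodium acetate pH 7 was mixed with compound and 20 uM heparin and incubated 6 hr at 37 C.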
Tau fibril ThT: qHTS for Inhibitors of Tau Fibril Formation, Thioflavin T Binding | recombinant tau K18 P301L (four-repeat tau fragment), heparin-induced fibrillization, ThT fluorescence | Potency, µM (doses to about 57.4 µM), without a hit: at the top dose activity, negative = inhibition, most hits filed as inhibitors | 270,000 compounds, 2.1% hits | AID 1460, 2008; note: nearly all actives have a fitted effect of over 55% in size
Target sequence (P10636 561-689 P618L limits assumed): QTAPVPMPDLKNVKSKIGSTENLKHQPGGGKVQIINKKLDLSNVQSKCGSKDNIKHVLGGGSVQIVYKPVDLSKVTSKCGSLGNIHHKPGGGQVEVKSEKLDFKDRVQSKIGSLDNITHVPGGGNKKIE
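Recombinant human tau K18 fragment […] carrying P301L, 15 uM unlabeled plus 0.24 uM Alexa 594-labeled, was fibrillized with 20 uM heparin in 100 mM sodium acetate pH 7 for 6 hr at 37 C; 30 uM ThT fluorescence read after 1 hr.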
Tau fibril FP: qHTS for Inhibitors of Tau Fibril Formation, Fluorescence Polarization. K18 P301L tau heparin fibrillization, Alexa594 FP, 6 h. Microtubule-associated protein tau (Homo sapiens), P10636. Potency, µM (highest dose often 57.7 µM), for the others: at the highest dose activity, negative = inhibition, usual class: inhibitors. AID 1468, 2008. 280,000 compounds, 0.39% hits; note: nearly all actives have a fitted effect of over 55% in size
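FP of Alexa 594-tau after heparin (20 uM) induction. Substrate: human K18 P301L, 15 uM unlabeled, 0.24 uM labeled. Buffer 100 mM sodium acetate pH 7. 6 hr, 37 C.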
RORgamma inh: qHTS for inhibitors of ROR gamma transcriptional activity; Nuclear receptor ROR-gamma (Mus musculus), P51450; Potency, µM (highest dose often 53.6 µM), inactives show top-dose activity change, negative = inhibition, actives largely listed as inhibitors; 310,000 compounds, 5.4% hits; Drosophila S2 Gal4-RORgamma UAS-luciferase reporter, 20 h; note: nearly all actives have a fitted effect of over 60% in size
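Stable Schneider cell line, Gal4 DNA-binding domain fused to ROR gamma, UAS-luciferase. Cmpd 1 hr RT → CuSO4 700 uM final → 20 hr RT → luciferase reagent 10 min → luminescence.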
Gal4-VP16 FLuc: VP16 counterscreen qHTS for inhibitors of ROR gamma transcriptional activity | Potency, µM (highest dose often 53.6 µM), for inactives: top-dose activity, negative = inhibition, actives largely listed as inhibitors | 310,000 compounds, 3.5% hits | Drosophila S2 Gal4-VP16 UAS-luciferase, luminescence, 20 h;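 note: Gal4-VP16 expression switched on by copper sulfate through the metallothionein promoter; nearly all actives have a fitted effect of over 50% in size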
* = called active by the depositor; ? = inconclusive; . = not tested or not shown; [ ] = remark or other dose. Shown are actives, neighbours in structure and some others; about 7.3% of the full set was active somewhere. Calls come from the whole dose curve; as a rule, active = well fitted curve in the direction sought with a large enough effect; inconclusive = small, poorly fitted or top-dose-only effect, or another doubt; inactive = no such curve, though single readings can be large; an effect the other way counts as inactive or inconclusive. % is set by controls: 0 for no effect and ±100 for the full control effect; potency is the fitted concentration of half-maximal effect.

SMILES | Tau fluor cs | Tau fibril ThT | Tau fibril FP | RORgamma inh | Gal4-VP16 FLuc
CCN1CC2=C(OC(N)=C(C#N)C2c2ccccc2)/C(=C\c2ccccc2)C1 (configuration not stated) | -13% | ? | -8% | 16% | 4%
CCCCCC#CC[C@@H](O)/C=C/C=C/C=C\[C@@H](O)CCCC(=O)O | -1% | 1% | 0% | 9% | 5%
CCCCCC(=O)Nc1ccc(NC(=O)c2cc3ccccc3o2)c(OC)c1 | 0% | 0% | -2% | . | .
S=C(NCc1ccccc1)NNc1ccccc1 | -24% | ? | ? | 1.4µM* | 3.2µM*
Cn1ccc2cc(S(=O)(=O)N3CCN(C(=O)Nc4cccc(F)c4)CC3)ccc21 | -27% | 8% | -8% | . | .
CCCCN(C)C(=O)c1ccc2c(c1)N(Cc1cccc(Cl)c1)C(=O)c1ccccc1S2=O (configuration not stated) | -3% | -5% | 3% | . | .
O=C(NCc1cccs1)c1cccc(Nc2nc3ccc(Br)cc3[nH]2)c1 | 7.9µM*[quencher] | ? | ? | ? | 1%
NC(=O)CC(NC(=O)c1ccccc1)c1ccc(NCc2ccc(F)c(F)c2)c([N+](=O)[O-])c1 (configuration not stated) | . | . | . | 18% | 2%
CCCCN(C)CCCNC(=O)Cn1ncc2c3ccccc3n(Cc3cc(C)ccc3C)c2c1=O | 0% | -5% | 11% | . | .
CCCn1nnnc1NC(=O)COc1ccc(Cl)c(C)c1 | -6% | -3% | 1% | 5µM* | 4.5µM*
CCNC(=S)NNC(=O)c1cc(-c2ccc(OCC)cc2)nc2ccccc12 | -24% | 7% | 13% | 20% | 1%
CCCOC(=O)c1cccc(NC(=O)c2cccnc2)c1 | 3% | 2% | -3% | 27% | 0%
COc1ccc(OC)c(NC(=O)Cn2c(=O)cc(C)c3c(C)nn(-c4cccc(Cl)c4C)c32)c1 | -9% | 12% | 1% | . | .
Cc1ccc(C(=O)NCCc2cccs2)cc1 | 11% | 5% | 5% | ? | 5.6µM*
CCOC(=O)c1ccc(NS(=O)(=O)c2ccc(Br)s2)cc1 | -25% | -6% | -10% | . | .
CCN1C=CC(=C2C(=O)c3ccccc3C2=O)C=C1 | -4% | ? | -3% | ? | 0.32µM*
COc1cc(CN2CCCC(C(=O)c3ccc4c5c(cccc35)CC4)C2)cc(OC)c1O (configuration not stated) | ? | 28µM* | ? | ? | ?
C=CCNC(=O)NC(=O)CN1C(=O)NC(c2ccccc2)(c2ccccc2)C1=O | . | . | . | 2% | 3%
Cc1cccc(NC(=O)/C=C/c2ccc(Cl)cc2)n1 | -16% | -8% | 9% | 1.6µM* | 7.1µM*
Cc1nn(C)c(C)c1S(=O)(=O)NCCc1ccc(Cl)cc1 | . | . | . | 2% | 12%
CCCCCCCOC(=O)C[N+](C)(C)CCOC1CC2CCC1(C)C2(C)C (configuration not stated) | 2% | ? | 0% | ? | 13µM*
C=CCNC(=S)N/N=C/c1ccc(-c2ccc(Br)cc2)o1 | ? | ? | 2% | 0.35µM* | 0.4µM*
CCCCCCn1c(-c2cccs2)n[nH]c1=S | -11% | -11% | 7% | 2µM* | ?
O=C(NC(=S)Nc1cc(Cl)ccc1N1CCOCC1)c1ccccc1[N+](=O)[O-] | . | . | . | 3.5µM* | 3.5µM*
Cc1c(C(=O)N(Cc2ccccc2F)C2CCS(=O)(=O)C2)oc2ccc(F)cc12 (configuration not stated) | -25% | ? | 6% | . | .
O=C1CCCN1CCC1CCN(C2CC(=O)N(Cc3ccc(N4CCCC4=O)cc3)C2=O)CC1 (configuration not stated) | 3% | -13% | -3% | 7.1µM* | ?
CC[n+]1c(C=C2C=C(C)OC(C)=C2)sc2ccccc21 | 2% | 25µM* | 1% | ? | 10µM*
CCOc1ccc(Nc2ncnc3c2nc2n3CCCCC2)cc1 | -27% | ? | 5% | . | .
C=CCc1cccc(/C=N/NC(=O)C(C)Nc2cccc(C)c2)c1O (configuration not stated) | ? | -9% | 3% | 0.04µM* | 2.5µM*
